The text below walks through data of PubChem BioAssay AID1259415 (National Center for Advancing Translational Sciences (NCATS), 2018).

The structures appear in SMILES notation. Screen size: about 410,000 compounds; about 18,000 (4.4%) were called active. Inconclusive results (about 7%) are left out. Shown is part of a subset that was picked to be rich in actives. Values without a mark were called inactive. No stated cut-off is given here; in the data, active means activity change below about -60%; inconclusive means no clear call, values can overlap the other calls; inactive means above about -39%.
On the % scale 0 is the no-effect control and ±100 the full control effect.

This experiment can be described thus: qHTS Assay for inhibitors of the human cytomegalovirus (HCMV). As to conditions: HFF cells, HCMV-luciferase reporter, 72 h; at 57.5 µM; active compounds read low. From the text:
NCGC Assay Overview: Infection with human cytomegalovirus (HCMV) continues to pose significant threats for pregnant women and immunocompromised hosts. HCMV causes serious morbidity and mortality in transplant recipients, and congenital HCMV is the leading infectious cause of mental retardation and deafness in children. In the 1990s, the annual costs associated with the disease burden of congenital CMV were estimated at around $2 billion. A HCMV vaccine is not available yet and HCMV therapies result in intolerable side effects and emergence of drug resistant viruses. […] Towards this goal we have developed and characterized a luciferase HCMV reporter that was initially used in 96 well plates and then optimized to 1536-well plates for utilization in screening of the MLSMR collection, the NGCG diversity collection and the NCGC Pharmaceutical Collection of approved and investigational drugs.
NCGC Assay Protocol Summary:
This is a cell-based assay for HCMV inhibition in HFFs cells. The screening used 2 compound doses and the HCMV-luciferase at MOI of 1 PFU/cell. Cells were treated and infected with HCMV. At 72 h post infection cell lysates were collected and luciferase activity was determined using the Glomax-Multi + Detection System (Promega, Madison, WI). Data were normalized to the controls for basal activity (buffer only) and known HCMV inhibitors Salinmoycin.
1536-well assay protocol for the assay:
(1) Add 3 ul CMV/HFF cell culture. 1000 cells/well in DMEM nirmal media.
(2) Incubate 16 hr at 37C.
(3) Add 23 nl control compound, 10uM of Salinomycin.
(4) Add 23 nl compounds in DMSO solution.
(5) Add 3 ul CMV suspension. Final 1 puf/ul, Virus stock 2000pfu/ul
(6) Incubate 72 hrs at 37C.
(7) Add 4 ul OneGlo Luc Reagent.
(8) Incubate 5 min at room temperature.
Take `Cn1nnnc1SCC(=O)Nc1cccc(S(=O)(=O)N2CCCCC2)c1`: the activity change, negative = inhibition is -105% (active). Next, `CCOc1ccc(-n2c(C)nc3c(cnn3-c3ccc(C)cc3)c2=O)cc1`: -26.3%; `O=c1cc(CSc2ncn[nH]2)[nH]c2ccc(F)cc12`: 10.7%. `CC(=O)c1ccccc1OCc1ccc(C(=O)c2ccccc2)cc1`: the activity change, negative = inhibition is -23.4%.

Regarding `CC(C)CC(NC(=O)C1CCCN1C(=O)[C@@H](C)NC(=O)OCc1ccccc1)C(=O)NCC(N)=O` (stereo partly drawn), the activity change, negative = inhibition is -24.5%. As to `O=C(N/C(=C\c1ccc(O)cc1)C(=O)N1CCCCC1)c1ccccc1`, the activity change, negative = inhibition is -16.2%. Next, `CCCNC(=O)C1CCN(c2nc3ccc(C)cc3[nH]2)CC1`: 0% (active); `COc1ccc(/C=N/OCc2ccccc2C#N)c(OC)c1`: 50.3%. As to `CCOc1ccc(-c2nonc2NC(=O)c2oc3ccc(CC)cc3c2C)cc1`, the activity change, negative = inhibition was 29.2%.

For the compound `COc1cc(OC)c(C(=O)NNC(=O)c2ccccc2-n2cccc2)cc1OC`, the activity change, negative = inhibition was -25.6%. Next, `CCCc1cc(=O)n2[nH]c(C)c(-c3ccc(Cl)cc3)c2n1`: 4.01%; `CC(=O)c1sc(N2C(=O)c3oc4ccccc4c(=O)c3C2c2ccc(C)cc2)nc1C` (stereo not drawn): 24.4%. The value for `CCN1C(=O)c2ccccc2Sc2ccc(NC(=O)Cc3ccc(OC)cc3)cc21` was 11.2%; that for `COc1ccc(N2CCN(c3cc(C)nc4nncn34)CC2)cc1` was -72.4% (active); that for `Cn1ncc2c(Nc3cccc4ccccc34)ncnc21` was 87.3%.

Regarding `CC1CCCN(Cc2c(O)ccc3c(=O)c(Oc4ccc(C(C)(C)C)cc4)c(C(F)(F)F)oc23)C1` (stereo not drawn), the activity change, negative = inhibition is -38.5%. Next, `O=C(CCN1CCCCC1)N=Nc1c(O)[nH]c2ccccc12`: 8%; `Cc1ccc(C)c(CNC(=O)c2cc3ccccn3n2)c1`: 7.66%. Consider `Cc1c(C(=O)N2CCCC2)oc2c1-c1nn(CC(=O)NCc3ccc(OC(C)C)cc3)cc1CC2`, for which the activity change, negative = inhibition was -68.3% (active). The value for `COC(=O)/C=C\C(=O)Nc1cccc([N+](=O)[O-])c1` was -87.4% (active); that for `CCOc1ccc(NC(=O)c2cc3c(=O)n(Cc4cccs4)ccc3nc2C)cc1` was -12.4%; that for `Cc1noc(/C=C/N(C)C)c1S(=O)(=O)N1CCCC(C(=O)Nc2cccc(F)c2)C1` (stereo not drawn) was 4.81%. The value for `O=C(NC1CC(=O)N(c2ccc(F)cc2)C1)c1cccs1` (stereo not drawn) was 70.7%; that for `CN1CN(C)c2ccc([N+](=O)[O-])c3cccc1c23` was -90% (active); that for `COc1ccc(-n2c(=O)c3ccccc3n(Cc3ccccc3Cl)c2=O)cc1` was 7.59%. Next, `CCN(CC)S(=O)(=O)c1ccc2c(c1)N(CC(=O)NCc1ccccc1)C(=O)CS2`: -9.16%; `Cc1ccc(O)c(NC(=O)CCS(=O)(=O)c2nc(-c3ccc4c(c3)OCO4)cc(C(F)(F)F)n2)c1`: 14.6%. On to `O=C(Cc1cccs1)N(CC1CCCO1)C1(C(=O)NC2CCCCC2)CCCCC1` (stereo not drawn), for which the activity change, negative = inhibition was -20.9%. `COc1ccc2oc(=O)c(-c3cn4c(n3)sc3cc(OC)ccc34)cc2c1`: the activity change, negative = inhibition was -16.2%. As to `CC1CCCN(C(=O)Cn2c(=O)oc3ccccc32)C1` (stereo not drawn), the activity change, negative = inhibition was 12.6%. Next, `Cc1c(NC(=O)C(C)(C)C)cccc1-c1nc2ccccc2s1`: 39.5%; `CCOc1ccccc1CN1CCN(C2CCC2)CC1CCO` (stereo not drawn): -93.5% (active).

`CC(C)=CCc1ccc(O)c(=O)cc1C(C)C`: the activity change, negative = inhibition is -101% (active). Next, `COc1ccc(OC)c(CNC(=O)Cn2nc(C)c3c(C)n(-c4ccccc4)nc3c2=O)c1`: -18.6%; `COc1ccccc1CNC(=O)COC(=O)c1sc(C)nc1C`: -2.84%; `Cc1ccc(CCNC(=O)c2ccc3c(c2)nc2n3CCC(C)C2)cc1` (stereo not drawn): 14.9%.

With `CCOc1cccc(/C=C/c2ccc3ccccc3n2)c1OC(C)=O`, the activity change, negative = inhibition is -79.7% (active). The value for `O=C(NCCC1=CCCCC1)c1ccc2c(c1)N(Cc1ccccc1F)C(=O)c1ccccc1S2(=O)=O` was 2.55%.

For `COc1ccccc1CNC(=O)CCCCn1c(=O)c2ccccc2n(CC(=O)Nc2cc(Cl)ccc2C)c1=O`, the activity change, negative = inhibition was -9.62%. Next, `COC(=O)c1ccc(/C=N/OCC(=O)Nc2cc(F)ccc2F)cc1`: 36.6%; `CCCN(c1ccc(C)cc1)c1nc(=O)c2cccnc2s1`: -20.6%; `COc1cc(C(=O)NCc2ccncc2)cc(Br)c1OCc1ccccc1`: -62.2% (active). For the compound `COc1cccc(-c2n[nH]c3c2C(c2cccc(O)c2)N(C)C3=O)c1` (stereo not drawn), the activity change, negative = inhibition is 179%.
